Experiments:
Experiment in all cases: SPOT peptide array binding signal intensity (averaged, normalized) (arbitrary units (background-subtracted, floor 0; scale differs between SH3 domains)); higher = stronger binding of the SH3 domain to the peptide
SpBzz1-D2 = molecular target: SpBzz1-D2
Method: (§1)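 GST-tagged SH3 domains from S. cerevisiae (Sc), A. gossypii (Ag), C. albicans (Ca) and S. pombe (Sp) were incubated at 10 ug/ml overnight at 4 C on cellulose SPOT membranes carrying 292 synthetic 15-mer peptides mined from the S. cerevisiae proteome (cysteines replaced by serines). Binding was detected with anti-GST antibody, HRP secondary and chemiluminescence, quantified with Genespotter, and reported as normalized spot intensities averaged over biological replicates.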

SpCyk3 = molecular target: SpCyk3
Method: as §1

SpHof1 = molecular target: SpHof1
Method: as §1

SpHof1-2 = molecular target: SpHof1-2
Method: as §1

SpHof1-3 = molecular target: SpHof1-3
Method: as §1

SpHse1 = molecular target: SpHse1
Method: as §1

SpLsb1 = molecular target: SpLsb1
Method: as §1

SpLsb4 = molecular target: SpLsb4
Method: as §1

SpMyo1 = molecular target: SpMyo1
Method: as §1

SpNbp2 = molecular target: SpNbp2
Method: as §1

SpPex13 = molecular target: SpPex13
Method: as §1

SpRvs167 = molecular target: SpRvs167
Method: as §1

SpSla1-D1-D2 = molecular target: SpSla1-D1-D2
Method: as §1

SpSla1-D3 = molecular target: SpSla1-D3
Method: as §1

AgAbp1 = molecular target: AgAbp1
Method: as §1

AgBbc1 = molecular target: AgBbc1
Method: as §1

AgBem1-D1 = molecular target: AgBem1-D1
Method: as §1

AgBzz1-D1 = molecular target: AgBzz1-D1
Method: as §1

AgBzz1-D2 = molecular target: AgBzz1-D2
Method: as §1

AgCyk3 = molecular target: AgCyk3
Method: as §1

AgFus1 = molecular target: AgFus1
Method: as §1

AgHof1 = molecular target: AgHof1
Method: as §1

AgHse1 = molecular target: AgHse1
Method: as §1

AgLsb1 = molecular target: AgLsb1
Method: as §1

AgLsb4 = molecular target: AgLsb4
Method: as §1

AgMyo5 = molecular target: AgMyo5
Method: as §1

AgNbp2 = molecular target: AgNbp2
Method: as §1

AgRvs167 = molecular target: AgRvs167
Method: as §1

AgSho1 = molecular target: AgSho1
Method: as §1

AgSla1-D1-D2 = molecular target: AgSla1-D1-D2
Method: as §1

AgSla1-D3 = molecular target: AgSla1-D3
Method: as §1

CaAbp1-D1 = molecular target: CaAbp1-D1
Method: as §1

CaAbp1-D2 = molecular target: CaAbp1-D2
Method: as §1

CaBbc1 = molecular target: CaBbc1
Method: as §1

CaBem1-D1 = molecular target: CaBem1-D1
Method: as §1

CaBzz1-D1 = molecular target: CaBzz1-D1
Method: as §1

CaBzz1-D2 = molecular target: CaBzz1-D2
Method: as §1

CaCyk3 = molecular target: CaCyk3
Method: as §1

CaFus1 = molecular target: CaFus1
Method: as §1

CaHof1 = molecular target: CaHof1
Method: as §1

CaHse1 = molecular target: CaHse1
Method: as §1

CaLsb1 = molecular target: CaLsb1
Method: as §1

CaLsb4 = molecular target: CaLsb4
Method: as §1

CaMyo5 = molecular target: CaMyo5
Method: as §1

CaNbp2 = molecular target: CaNbp2
Method: as §1

CaRvs167 = molecular target: CaRvs167
Method: as §1

CaRvs167-3 = molecular target: CaRvs167-3
Method: as §1

CaSho1 = molecular target: CaSho1
Method: as §1

CaSla1-D1-D2 = molecular target: CaSla1-D1-D2
Method: as §1

CaSla1-D3 = molecular target: CaSla1-D3
Method: as §1

ScAbp1 = molecular target: ScAbp1
Method: as §1

ScBbc1 = molecular target: ScBbc1
Method: as §1

ScBem1-D1 = molecular target: ScBem1-D1
Method: as §1

ScBzz1-D1 = molecular target: ScBzz1-D1
Method: as §1

ScBzz1-D2 = molecular target: ScBzz1-D2
Method: as §1

ScCyk3 = molecular target: ScCyk3
Method: as §1

ScFus1 = molecular target: ScFus1
Method: as §1

ScHof1 = molecular target: ScHof1
Method: as §1

ScHse1 = molecular target: ScHse1
Method: as §1

ScLsb1 = molecular target: ScLsb1
Method: as §1

ScLsb2 = molecular target: ScLsb2
Method: as §1

ScLsb3 = molecular target: ScLsb3
Method: as §1

ScLsb4 = molecular target: ScLsb4
Method: as §1

ScMyo3 = molecular target: ScMyo3
Method: as §1

ScMyo5 = molecular target: ScMyo5
Method: as §1

ScNbp2 = molecular target: ScNbp2
Method: as §1

ScPex13 = molecular target: ScPex13
Method: as §1

ScRvs167 = molecular target: ScRvs167
Method: as §1

ScSho1 = molecular target: ScSho1
Method: as §1

ScSla1-D1-D2 = molecular target: ScSla1-D1-D2
Method: as §1

ScSla1-D3 = molecular target: ScSla1-D3
Method: as §1

SpAbp1-D1 = molecular target: SpAbp1-D1
Method: as §1

SpBbc1 = molecular target: SpBbc1
Method: as §1

SpBzz1-D1 = molecular target: SpBzz1-D1
Method: as §1

B1: unnamed (peptide)
chain: KTKQQKPAIPQKKSF
What does the source list for B1?
SPOT peptide array binding signal intensity (SpBzz1-D2): 2; SPOT peptide array binding signal intensity (SpCyk3): ≤ 0; SPOT peptide array binding signal intensity (SpHof1): 0.5; SPOT peptide array binding signal intensity (SpHof1-2): 5.75; SPOT peptide array binding signal intensity (SpHof1-3): 134; SPOT peptide array binding signal intensity (SpHse1): 3.75; SPOT peptide array binding signal intensity (SpLsb1): 5.5; SPOT peptide array binding signal intensity (SpLsb4): 22.5; SPOT peptide array binding signal intensity (SpMyo1): 5; SPOT peptide array binding signal intensity (SpNbp2): ≤ 0; SPOT peptide array binding signal intensity (SpPex13): ≤ 0; SPOT peptide array binding signal intensity (SpRvs167): 1; SPOT peptide array binding signal intensity (SpSla1-D1-D2): 3; SPOT peptide array binding signal intensity (SpSla1-D3): 1

B2: unnamed (peptide)
chain: KRKRRLPVSEDTNTK
How did the “SPOT peptide array binding signal intensity” value (AgAbp1) turn out when B2 was run?
The value was 42.5.

And the “SPOT peptide array binding signal intensity” value (AgBbc1)?
Its value is 25.

And the “SPOT peptide array binding signal intensity” value (AgBem1-D1)?
Its value is 322.

What about the “SPOT peptide array binding signal intensity” value (AgBzz1-D1) of the same binder?
Its value is 26.5.

And the “SPOT peptide array binding signal intensity” value (AgBzz1-D2)?
The value was 47.5.

And the “SPOT peptide array binding signal intensity” value (AgCyk3)?
Its value is 1.

What about the “SPOT peptide array binding signal intensity” value (AgFus1) of the same binder?
The value was 519.

And the “SPOT peptide array binding signal intensity” value (AgHof1)?
The value was 87.

What about the “SPOT peptide array binding signal intensity” value (AgHse1) of the same binder?
The value was 656.

And the “SPOT peptide array binding signal intensity” value (AgLsb1)?
Its value is 1.5.

What about the “SPOT peptide array binding signal intensity” value (AgLsb4) of the same binder?
Its value is 46.5.

What about the “SPOT peptide array binding signal intensity” value (AgMyo5) of the same binder?
Its value is 1.5.

And the “SPOT peptide array binding signal intensity” value (AgNbp2)?
Its value is 213.

What about the “SPOT peptide array binding signal intensity” value (AgRvs167) of the same binder?
Its value is 3.5.

And the “SPOT peptide array binding signal intensity” value (AgSho1)?
Its value is 53.

What about the “SPOT peptide array binding signal intensity” value (AgSla1-D1-D2) of the same binder?
Its value is 25.5.

What about the “SPOT peptide array binding signal intensity” value (AgSla1-D3) of the same binder?
Its value is 7.

What about the “SPOT peptide array binding signal intensity” value (CaAbp1-D1) of the same binder?
Its value is 514.

And the “SPOT peptide array binding signal intensity” value (CaAbp1-D2)?
The value was 626.

What about the “SPOT peptide array binding signal intensity” value (CaBbc1) of the same binder?
The value was 97.

What about the “SPOT peptide array binding signal intensity” value (CaBem1-D1) of the same binder?
Its value is 3.

And the “SPOT peptide array binding signal intensity” value (CaBzz1-D1)?
Its value is 85.

And the “SPOT peptide array binding signal intensity” value (CaBzz1-D2)?
Its value is 69.8.

What about the “SPOT peptide array binding signal intensity” value (CaCyk3) of the same binder?
Its value is 24.

And the “SPOT peptide array binding signal intensity” value (CaFus1)?
The value was 1030.

And the “SPOT peptide array binding signal intensity” value (CaHof1)?
The value was 0.5.

And the “SPOT peptide array binding signal intensity” value (CaHse1)?
Its value is 49.

And the “SPOT peptide array binding signal intensity” value (CaLsb1)?
The value was 0.75.

What about the “SPOT peptide array binding signal intensity” value (CaLsb4) of the same binder?
Its value is 154.

What about the “SPOT peptide array binding signal intensity” value (CaMyo5) of the same binder?
Its value is 3.

And the “SPOT peptide array binding signal intensity” value (CaNbp2)?
Its value is 255.

And the “SPOT peptide array binding signal intensity” value (CaRvs167)?
Its value is 8.67.

And the “SPOT peptide array binding signal intensity” value (CaRvs167-3)?
Its value is 9.75.

And the “SPOT peptide array binding signal intensity” value (CaSho1)?
Its value is 288.

And the “SPOT peptide array binding signal intensity” value (CaSla1-D1-D2)?
Its value is 8.

And the “SPOT peptide array binding signal intensity” value (CaSla1-D3)?
Its value is 8.75.

And the “SPOT peptide array binding signal intensity” value (ScAbp1)?
The value was 30.

And the “SPOT peptide array binding signal intensity” value (ScBbc1)?
Its value is 30.

And the “SPOT peptide array binding signal intensity” value (ScBem1-D1)?
The value was 183.

And the “SPOT peptide array binding signal intensity” value (ScBzz1-D1)?
The value was 15.5.

And the “SPOT peptide array binding signal intensity” value (ScBzz1-D2)?
The value was 16.5.

What about the “SPOT peptide array binding signal intensity” value (ScCyk3) of the same binder?
Its value is 143.

What about the “SPOT peptide array binding signal intensity” value (ScFus1) of the same binder?
The value was 298.

What about the “SPOT peptide array binding signal intensity” value (ScHof1) of the same binder?
The value was 3.5.

What about the “SPOT peptide array binding signal intensity” value (ScHse1) of the same binder?
Its value is 1340.

And the “SPOT peptide array binding signal intensity” value (ScLsb1)?
Its value is 1.5.

And the “SPOT peptide array binding signal intensity” value (ScLsb2)?
Its value is 11.

What about the “SPOT peptide array binding signal intensity” value (ScLsb3) of the same binder?
The value was 562.

And the “SPOT peptide array binding signal intensity” value (ScLsb4)?
Its value is 16.

And the “SPOT peptide array binding signal intensity” value (ScMyo3)?
The value was 5.75.

And the “SPOT peptide array binding signal intensity” value (ScMyo5)?
Its value is 6.75.

What about the “SPOT peptide array binding signal intensity” value (ScNbp2) of the same binder?
The value was 210.

And the “SPOT peptide array binding signal intensity” value (ScPex13)?
The value was 0.5.

And the “SPOT peptide array binding signal intensity” value (ScRvs167)?
The value was 16.3.

And the “SPOT peptide array binding signal intensity” value (ScSho1)?
Its value is 808.

And the “SPOT peptide array binding signal intensity” value (ScSla1-D1-D2)?
The value was 261.

What about the “SPOT peptide array binding signal intensity” value (ScSla1-D3) of the same binder?
The value was 103.

And the “SPOT peptide array binding signal intensity” value (SpAbp1-D1)?
The value was 214.

And the “SPOT peptide array binding signal intensity” value (SpBbc1)?
The value was 3.

And the “SPOT peptide array binding signal intensity” value (SpBzz1-D1)?
Its value is 40.

And the “SPOT peptide array binding signal intensity” value (SpBzz1-D2)?
Its value is ≤ 0.

What about the “SPOT peptide array binding signal intensity” value (SpCyk3) of the same binder?
The value was 6.5.

And the “SPOT peptide array binding signal intensity” value (SpHof1)?
Its value is 150.

What about the “SPOT peptide array binding signal intensity” value (SpHof1-2) of the same binder?
The value was 12.

What about the “SPOT peptide array binding signal intensity” value (SpHof1-3) of the same binder?
Its value is 602.

What about the “SPOT peptide array binding signal intensity” value (SpHse1) of the same binder?
The value was 391.

And the “SPOT peptide array binding signal intensity” value (SpLsb1)?
Its value is 5.75.

What about the “SPOT peptide array binding signal intensity” value (SpLsb4) of the same binder?
Its value is 268.

And the “SPOT peptide array binding signal intensity” value (SpMyo1)?
Its value is 3.5.

And the “SPOT peptide array binding signal intensity” value (SpNbp2)?
The value was 331.

What about the “SPOT peptide array binding signal intensity” value (SpPex13) of the same binder?
Its value is 8.5.

And the “SPOT peptide array binding signal intensity” value (SpRvs167)?
The value was 2.83.

And the “SPOT peptide array binding signal intensity” value (SpSla1-D1-D2)?
The value was ≤ 0.

And the “SPOT peptide array binding signal intensity” value (SpSla1-D3)?
The value was 6.

Reference: the supplement of paper PMC4466140
